Reference: PubChem BioAssay (EPA / NIEHS)
Activity calls are given as the source filed them. Rule for the calls: active = hit-call score of the fitted dose curve at least 0.9, where 1 is the maximum; inactive = score below 0.9.

Experiment: ATG_SREBP_CIS: Attagene CIS-FACTORIAL HepG2 Assay for human Sterol Regulatory Element Binding (SREBP) (AID 2282962)
Conditions: HepG2 Attagene cis-factorial SREBP reporter, mRNA; actives raise or lower the signal
Procedure: ATG_CIS is a cell-based, multiplexed-readout assay that uses HepG2, a human liver cell line, with measurements taken at 24 hours after chemical dosing in a 24-well plate.ATG_SREBP_CIS is one of 52 assay component(s) measured or calculated from the ATG_CIS assay. It is designed to make measurements of mRNA induction, a form of inducible reporter, as detected with fluorescence intensity signals by Reverse transcription polymerase chain reaction (RT-PCR) and Capillary electrophoresis technology.Data from the assay component ATG_SREBP_CIS was analyzed into 1 assay endpoint. This assay endpoint, ATG_SREBP_CIS, was analyzed with bidirectional fitting relative to DMSO as the negative control and baseline of activity. Using a type of inducible reporter, measures of mRNA for gain or loss-of-signal activity can be used to understand the reporter gene at the transcription factor-level as they relate to the gene SREBF1. Furthermore, this assay endpoint can be referred to as a primary readout, because this assay has produced multiple assay endpoints where this one serves a reporter gene function. To generalize the intended target to other relatable targets, this assay endpoint is annotated to the dna binding intended target family, where the subfamily is basic helix-loop-helix leucine zipper.
Human liver HepG2 cells are transiently transfected with multiple reporter transcription units (MRTUs) in 6-well plates using FuGene 6 reagent (Roche; 3 ml FuGene/1 mg DNA). The MRTU constructs are regulated by a cis-regulating element (promoter). […] A major difference between the CIS and TRANS system is that in CIS activities of endogenous TFs are measured, whereas the TRANS assay evaluates changes in activities of exogenous, chimeric NR-Gal4 proteins. […] At the end of 24 hour incubation, total RNA was isolated using TriZol reagent (Invitrogen). The isolated RNA is then reverse-transcribed using oligo(dT) primer and Mo-MLV reverse transcriptase (Invitrogen) with DNAse I (Ambion) treatment for 30 min. The one-tenth of the produced cDNA was amplified by PCR using Taq DNA polymerase (Invitrogen) and two reporter sequence-specific primers. The PCR products were fluorescently labeled by primer extension with 6-arboxyfluorescein (6-FAM) 5'-labeled reporter sequence-specific primer (2 min at 95 C, 20 s at 68 C and 10 min at 72 C) and these products were digested with 5U of HpaI (New England Biolabs) for 2h at 37 C. The fragments were purified using Qiaquick PCR columns (Qiagen), analyzed on an ABI 3130xL genetic analyzer (Applied Biosystems) with peak positions identified by using a set of X-rhodamine (ROX)-labeled MapMarker1000 molecular weight standards (BioVentures). The raw capillary electrophoresis data was processed using Attagraph software (Attagene).

| Compound | outcome | AC50 |
| --- | --- | --- |
| O=C1CCCC=CCCCCCCCCCC1 | inactive |  |
| C=C(C)C(=O)OCC(CC)(COC(=O)C(=C)C)COC(=O)C(=C)C | inactive |  |
| Cc1cc(C)nc(NS(=O)(=O)c2ccc(N)cc2)n1 | inactive |  |
| CCOc1ccc(NC(=O)CC(C)=O)cc1 | inactive |  |
| CCCCOC(=O)CCCCCCCC(=O)OCCCC | inactive |  |
| CC(=O)O[C@@H]1CC2CCC1(C)C2(C)C (stereo not given in full) | inactive |  |
| CCCCC(CC)COC(C)=O (stereo not given) | inactive |  |
| C=C(C)[C@@H]1CC=C(C)C(=O)C1 | inactive |  |
| CCCSc1ccc2nc(NC(=O)OC)[nH]c2c1 | inactive |  |
| CCCCOCC | inactive |  |
| CC=Cc1ccc(OC)c(OC)c1 | inactive |  |
| C=Cc1ccncc1 |  | 17.1 µM (active) |
| CCCCCC(C=O)=Cc1ccccc1 | inactive |  |
| CC=CC=CCOC(=O)C(C)C | inactive |  |
| CCc1ccc(O)c(OC)c1 | inactive |  |
| C[C@H]1C[C@@H](O)CC(C)(C)C1 | inactive |  |
| O=[N+]([O-])c1ccc(O)cc1C(F)(F)F |  | 100 µM (active) |
| O=c1[nH]c(=O)c2cn[nH]c2[nH]1 | inactive |  |
| NCCNc1cccc2ccccc12 |  | 35.6 µM (active) |
| CCCCCc1ccco1 | inactive |  |

| Compound | outcome | AC50 |
| --- | --- | --- |
| COS(=O)(=O)O | inactive |  |
| Nc1ccc(NCCO)c([N+](=O)[O-])c1 | inactive |  |
| NCC1CCCC(CN)C1 (stereo not given) | inactive |  |
| CCCCCCOCCOCCO | inactive |  |
| COc1ccccc1[N+](=O)[O-] | inactive |  |
| CC(=O)C(C)O (stereo not given) | inactive |  |
| CCCCCC(C)=O | inactive |  |
| CCC1(c2ccccc2)C(=O)NCNC1=O | inactive |  |
| C=C(CC(=O)O)C(=O)O | inactive |  |
| COc1ccc(OC)c(N=Nc2c(O)ccc3ccccc23)c1 | inactive |  |
| CCCC(C)=O | inactive |  |
| COc1cc(CCC(C)=O)ccc1O | inactive |  |
| CCCOCCO | inactive |  |
| CC(C)OCCO | inactive |  |
| CCCCC1CCC(O)CC1 (stereo not given) | inactive |  |
| CCCCCCC(C)Nc1ccc(Nc2ccccc2)cc1 (stereo not given) | inactive |  |
| CC(C)=CCCC(C)CC(=O)O (stereo not given) | inactive |  |
| C[Si]1(C)O[Si](C)(C)O[Si](C)(C)O1 | inactive |  |
| Clc1cc(Cl)c(-c2c(Cl)c(Cl)cc(Cl)c2Cl)cc1Cl |  | 50 µM (active) |
| CCCCCCCCCC(C)C=O (stereo not given) | inactive |  |
